In PubChem BioAssay (EPA / NIEHS):
Results filed as inconclusive are left out. Active and inactive are the calls of the source. How the source made its calls, unless noted: active means hit-call score of the fitted dose curve at least 0.9, where 1 is the maximum; inactive means score below 0.9.

Assays:
CD69, CD69 (gene 969) = test: BSK_LPS_CD69: BioMAP Diversity Plus: LPS Assay for CD69 Biomarker Activity (AID 2284303); conditions: primary human HUVEC with PBMC
Procedure, shortened: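 CD69 surface levels were read by ELISA after 24 h chemical treatment of an LPS-stimulated HUVEC plus PBMC co-culture; positive-direction fit against DMSO vehicle.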

[1] = Tanguay_ZF_120hpf_MO24: Oregon State University Tanguay Lab 24 Hour Post-fertilization zebrafish Assay for Mortality (AID 2284389)
Procedure, shortened: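 Embryo death at 24 hpf was recorded as present or absent in Tropical 5D zebrafish, dechorionated at 4 hpf and dosed statically from 6 hpf (28C, 0.64% DMSO); 5 uM trimethyltin chloride served as positive control.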

[2] = Tanguay_ZF_120hpf_DP24: Oregon State University Tanguay Lab 24 Hour Post-fertilization zebrafish Assay for Delayed Development (AID 2284390)
Procedure, shortened: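 Scored at 24 hpf as a binary present/absent call of delayed development by brightfield, with dead embryos not assessed. Embryos (5D wild type, chorion removed with pronase at 4 hpf) dosed statically from 6 hpf at 28 C in 0.64% DMSO.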

IYD (gene 389434) = test: CCTE_GLTED_hIYD: CCTE's human Iodotyrosine Deiodinase (xIYD) Inhibition Assay, Great Lakes Toxicology and Ecology Division (GLTED) Lab (AID 2284317; active means hit-call score of the fitted dose curve at least 0.9, where 1 is the maximum;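 further: cell-free human IYD enzyme made in baculovirus insect cells; iodide freed from monoiodotyrosine measured by cerium arsenite color change at 420 nm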)
Procedure, shortened: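 Deiodination of MIT by insect-cell-produced human IYD is measured after a 3 h incubation with test chemical. Free iodide passes through a Dowex column and accelerates Sandell-Kolthoff Ce4+ reduction, read at 420 nm; run in triplicate.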

[3] = CCTE_Deisenroth_5AR_NBTE_donor: CCTE's 5alpha-reductase NanoBRET Target Engagement Assay […], Deisenroth Lab (AID 2284319); conditions: actives raise or lower the signal
Procedure, shortened: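 HEK293T cells transiently expressing SRD5A2-NanoLuc, exposed 5 h to chemicals (8 points, 10 nM - 29.9 uM), with testosterone tracer for the final 2 h. Donor luminescence at 460 nm read after Nano-Glo substrate plus extracellular NanoLuc inhibitor; bidirectional fit versus DMSO.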

[4] = CCTE_Deisenroth_5AR_NBTE_acceptor: CCTE's 5alpha-reductase NanoBRET Target Engagement Assay - Autofluorescence Screen, Deisenroth Lab (AID 2284321); conditions: actives raise or lower the signal;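 further: compound fluorescence in the acceptor channel under 460 nm excitation flags autofluorescence artifacts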
Procedure, shortened: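 Using three independent plate-reader runs, nominal 100 uM chemicals were checked for intrinsic fluorescence (ex 460 nm). DMSO defined the baseline for bidirectional fitting.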

SRD5A2 (gene 6716) = test: CCTE_Deisenroth_5AR_NBTE_ratio: CCTE's 5alpha-reductase NanoBRET Target Engagement Assay - Ratio, Deisenroth Lab (AID 2284322); conditions: actives raise or lower the signal
Procedure, shortened: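 HEK293T cells transiently expressing an SRD5A2-NanoLuc fusion (20 h post-transfection) were exposed to test chemical (10 nM - 29.9 uM, 8 points) for 3 h, then testosterone tracer for a further 2 h. Acceptor/donor BRET ratio was fitted bidirectionally against DMSO baseline.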

SERPINA7 (gene 6906) = test: CCTE_GLTED_hTBG: CCTE's human Thyroxine-binding Globulin (TBG) Inhibition Assay, Great Lakes Toxicology and Ecology Division (GLTED) Lab (AID 2284343; active means hit-call score of the fitted dose curve at least 0.9, where 1 is the maximum;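 further: active chemicals lower fluorescence versus DMSO baseline by displacing probe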)
Procedure, shortened: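 Human thyroxine-binding globulin was exposed to each chemical for 2 hours, during which the ANSA probe could be displaced. Fluorescence was then measured at 380/475 nm, and loss of signal was analysed relative to DMSO.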

[5] = IUF_NPC4_neurite_area_120hr: Leibniz Research Institute for Environmental Medicine (IUF) 120-hour Neuronal Morphology Assay for Neurite Area (NPC4) (AID 2284305; active means hit-call score of the fitted dose curve at least 0.9, where 1 is the maximum)
Procedure, shortened: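 Neurite area (pixels, nuclei excluded) of TUBB3-positive neurons from hNPC spheres differentiating 5 days under continuous exposure at 37 C, 5% CO2. High-content imaging; loss of signal versus DMSO control across 7 concentrations.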

[6] = IUF_NPC2-5_cytotoxicity_72hr: Cytotoxicity Assessment at 72 hours in the Leibniz Research Institute for Environmental Medicine (IUF) Neural Progenitor Cell Migration and Differentiation Assay for Cytotoxicity (NPC2-5) (AID 2284306; active means hit-call score of the fitted dose curve at least 0.9, where 1 is the maximum;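 further: LDH release into supernatant measured by resorufin fluorescence marking membrane damage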)
Procedure, shortened: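 Membrane-integrity cytotoxicity at 72 h, read as LDH-driven resorufin fluorescence in supernatant. hNPC spheres from fetal cortex differentiate on coated plates in N2 medium, 37C, 5% CO2; seven serial compound concentrations plus solvent control (DMSO ≤0.1%).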

[7] = IUF_NPC2-5_cytotoxicity_120hr: Cytotoxicity Assessment at 120 hours in the Leibniz Research Institute for Environmental Medicine (IUF) Neural Progenitor Cell Migration and Differentiation Assay (NPC2-5) (AID 2284307; active means hit-call score of the fitted dose curve at least 0.9, where 1 is the maximum)
Procedure, shortened: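 Membrane-integrity loss is quantified by LDH in supernatant after five days of exposure of migrating, differentiating human fetal NPC spheres; seven serially diluted concentrations are tested with DMSO kept at or below 0.1%.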

[8] = IUF_NPC2-5_cell_number_120hr: Cell Number Assessment at 120 hours in the Leibniz Research Institute for Environmental Medicine (IUF) Neural Progenitor Cell Migration and Differentiation Assay (NPC2-5) (AID 2284308);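 further: count of Hoechst-stained nuclei in migration zone around plated human neural progenitor spheres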
Procedure, shortened: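 Seven-point serial dilutions plus solvent control were applied to plated 0.3 mm hNPC spheres at differentiation start, with medium half-replaced at day 3. Nuclei positive for Hoechst in the migration zone were enumerated at 120 h.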

[9] = IUF_NPC2-5_viability_120hr: Viability Assessment at 120 hours in the Leibniz Research Institute for Environmental Medicine (IUF) Neural Progenitor Cell Migration and Differentiation Assay (NPC2-5) (AID 2284312)
Procedure, shortened: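 Alamar blue resorufin fluorescence read after 5 days of differentiation, with compound present from day 0 and replenished at day 3. Primary hNPC spheres on laminin-coated plates, 37C; seven concentrations plus solvent control, fitted against DMSO.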

[10] = TAMU_PeakParms_SingleDonor1434_Asystole: Texas A&M University (TAMU) 1.5-hr Human Induced Pluripotent Stem Cell (iPSC)-derived Cardiomyocytes Calcium (Ca+2) Flux Assay for Cardiotoxicity: Asystole (quiescence of beating) (AID 2284328; active means hit-call score of the fitted dose curve at least 0.9, where 1 is the maximum)
Procedure, shortened: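 Average Ca2+-flux peak frequency (beats/s) was recorded in single-donor iPSC-derived cardiomyocytes after 90 min exposure (0.2–100 uM final, 0.5% DMSO). Asystole POD set as EC95 against DMSO, no preprocessing.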

[11] = IUF_NPC1_cytotoxicity_72hr: Cytotoxicity Assessment at 72 hours in the Leibniz Research Institute for Environmental Medicine (IUF) Neural Progenitor Cell Proliferation Assay (NPC1) (AID 2284332; active means hit-call score of the fitted dose curve at least 0.9, where 1 is the maximum;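 further: rising LDH signal means more cytotoxicity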)
Procedure, shortened: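 Membrane-integrity loss is scored from LDH released into the medium, detected as resorufin fluorescence, with activity fitted upward relative to baseline. Test material stays on human fetal-derived progenitor spheres for 72 h.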

TTR (gene 7276) = test: CCTE_GLTED_hTTR_0.5uM: CCTE's human Transthyretin (hTTR) Inhibition Assay, with 0.5uM TTR, Great Lakes Toxicology and Ecology Division (GLTED) Lab (AID 2284320)
Procedure, shortened: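 Probe (ANSA) displacement from 0.5 uM human transthyretin was followed by fluorescence (ex 380, em 475) after a 2 h incubation with chemical. Activity was scored as signal loss and fitted positively relative to DMSO.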

Structure (SMILES): C=CC(F)(F)C(F)(F)C(F)(F)C(F)(F)C(F)(F)C(F)(F)C(F)(F)C(F)(F)C=C
- outcome (CD69, CD69 (gene 969)): inactive
- outcome [1]: inactive
- outcome [2]: inactive

Structure (SMILES): OCCCC(F)(F)C(F)(F)C(F)(F)F
- outcome (CD69, CD69 (gene 969)): inactive
- outcome [1]: inactive

Structure (SMILES): O=C(O)C(F)(F)C(F)(F)F
- outcome (CD69, CD69 (gene 969)): inactive
- outcome [1]: inactive

Structure (SMILES): O=C(O)C=C(C(F)(F)F)C(F)(F)F
- outcome (CD69, CD69 (gene 969)): inactive
- outcome [1]: inactive

Structure (SMILES): FC1CC(F)(F)C(F)(F)C1(F)F (stereo unspecified)
- outcome (CD69, CD69 (gene 969)): inactive
- outcome [1]: inactive
- outcome [2]: inactive

Structure (SMILES): CCCCCCCCC(F)(F)C(F)(F)C(F)(F)C(F)(F)C(F)(F)C(F)(F)F
- outcome (CD69, CD69 (gene 969)): inactive
- outcome [1]: inactive
- outcome [2]: inactive

Structure (SMILES): CC(Cc1ccc(O)c(O)c1)C(C)Cc1ccc(O)c(O)c1 (stereo unspecified)
- outcome (IYD (gene 389434)): inactive
- AC50 [3]: 64.7 µM (active)
- AC50 [4]: 50 µM (active)
- AC50 (SRD5A2 (gene 6716)): 93.7 µM (active)
- AC50 (SERPINA7 (gene 6906)): 7.96 µM (active)

Structure (SMILES): O=S(=O)(O)c1ccc2ccccc2c1
- AC50 (SERPINA7 (gene 6906)): 24.5 µM (active)

Structure (SMILES): FC(F)(F)C(F)(F)C(F)(F)C(F)(F)C(F)(F)C(F)(F)C(F)(F)Br
- outcome (CD69, CD69 (gene 969)): inactive
- outcome [1]: inactive

Structure (SMILES): O=S(=O)(OCC(F)F)C(F)(F)F
- outcome (CD69, CD69 (gene 969)): inactive
- outcome [1]: inactive

Structure (SMILES): O=C(O)C(F)(OC(F)(F)C(F)(OC(F)(F)C(F)(OC(F)(F)C(F)(F)C(F)(F)F)C(F)(F)F)C(F)(F)F)C(F)(F)F (stereo unspecified)
- outcome (CD69, CD69 (gene 969)): inactive
- outcome [1]: inactive

Structure (SMILES): CCO[Si](CCC(F)(F)C(F)(F)C(F)(F)C(F)(F)C(F)(F)C(F)(F)F)(OCC)OCC
- outcome (CD69, CD69 (gene 969)): inactive
- outcome [1]: inactive

Structure (SMILES): C=CC(F)(F)C(F)(F)C(F)(F)C(F)(F)C(F)(F)C(F)(F)C(F)(F)C(F)(F)F
- outcome (CD69, CD69 (gene 969)): inactive
- outcome [1]: inactive

Structure (SMILES): FC(F)(F)C(F)(F)CNCC(F)(F)C(F)(F)F
- outcome (CD69, CD69 (gene 969)): inactive
- outcome [1]: inactive

Structure (SMILES): OC[C@@H](O)[C@@H](O)[C@H](O)[C@@H](O)CO
- outcome [5]: inactive
- outcome [6]: inactive
- outcome [7]: inactive
- outcome [8]: inactive
- outcome [9]: inactive
- outcome [10]: inactive
- outcome [11]: inactive

Structure (SMILES): O=C(O)C(F)(F)C(F)(F)C(F)(F)C(F)(F)F
- outcome (CD69, CD69 (gene 969)): inactive
- AC50 (TTR (gene 7276)): 10.2 µM (active)
- outcome [1]: inactive
- outcome [2]: inactive

Structure (SMILES): FC(F)(F)C(F)(F)C(F)(F)C(F)(F)C(F)(F)C(F)(F)C(F)(F)I
- outcome (CD69, CD69 (gene 969)): inactive
- outcome [1]: inactive

Structure (SMILES): OCC(F)(F)C(F)(F)C(F)(F)C(F)(F)C(F)(F)C(F)F
- outcome (CD69, CD69 (gene 969)): inactive
- AC50 (TTR (gene 7276)): 33.2 µM (active)
- outcome [1]: inactive

Structure (SMILES): C=C(C)C(=O)OCCC(F)(F)C(F)(F)C(F)(F)C(F)(F)C(F)(C(F)(F)F)C(F)(F)F
- outcome (CD69, CD69 (gene 969)): inactive
- outcome [1]: inactive

Structure (SMILES): CCN(Cc1cccc(S(=O)(=O)O)c1)c1ccc(C(=C2C=CC(=[N+](CC)Cc3cccc(S(=O)(=O)O)c3)C=C2)c2ccc(O)cc2S(=O)(=O)[O-])cc1
- AC50 (IYD (gene 389434)): 66.1 µM (active)
- outcome [3]: inactive
- AC50 [4]: 1.52 µM (active)
- AC50 (SRD5A2 (gene 6716)): 1.56 µM (active)
- AC50 (SERPINA7 (gene 6906)): 25.4 µM (active)

Structure (SMILES): NC(=O)C(F)(F)C(F)(F)C(F)(F)C(F)(F)F
- outcome (CD69, CD69 (gene 969)): inactive
- outcome [1]: inactive
- outcome [2]: inactive

Structure (SMILES): O=C(O)C(F)(OC(F)(F)C(F)(OC(F)(F)C(F)(F)C(F)(F)F)C(F)(F)F)C(F)(F)F (stereo unspecified)
- outcome (CD69, CD69 (gene 969)): inactive
- outcome [1]: inactive

Structure (SMILES): O=C(O)C(F)(F)C(F)(F)C(F)F
- outcome (CD69, CD69 (gene 969)): inactive
- AC50 (TTR (gene 7276)): 14.9 µM (active)
- outcome [1]: inactive

Structure (SMILES): O=S(=O)(OCCOC(F)(F)F)C(F)(F)F
- outcome (CD69, CD69 (gene 969)): inactive
- outcome [1]: inactive
